Results filed as inconclusive are left out. Some compounds were tested as several samples or in several runs, with calls that do not always agree. Calls of active or inactive are those of the source. How the source made its calls, unless noted: active means hit-call score of the fitted dose curve at least 0.9, where 1 is the maximum; inactive means score below 0.9.

Experiment [1] has as its target Transcriptional activator Myb (Homo sapiens) (UniProt P10242). Nature of the experiment: ATG_Myb_CIS: Attagene CIS-FACTORIAL HepG2 Assay for human Myeloblastosis (Myb) Proto-Oncogene Transcription Factor (AID 2282986). The settings on record: HepG2 Attagene CIS-FACTORIAL Myb reporter transcription; actives raise or lower the signal. In outline: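 Fluorescence signals from capillary electrophoresis of RT-PCR-amplified reporter cDNA give the read-out. Cells: HepG2 transfected with multiple cis-regulated reporter units. Exposure lasts 24 hours; DMSO defines baseline for gain or loss of signal.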

Experiment [2] has as its target Nuclear respiratory factor 1 (Homo sapiens) (UniProt Q16656). Nature of the experiment: ATG_NRF1_CIS: Attagene CIS-FACTORIAL HepG2 Assay for human Nuclear Respiratory Factor 1 (NRF1) Orphan Gene (AID 2282987). The conditions noted are these: HepG2 NRF1 cis-element reporter, Attagene multiplex; actives raise or lower the signal. In outline: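 Transcriptional reporter readout, one component of a 52-endpoint multiplexed HepG2 panel. Exposure 24 h; mRNA detected via RT-PCR and fluorescent capillary electrophoresis; fitting in both directions against DMSO.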

Experiment [3] is described as follows: ATG_NFI_CIS: Attagene CIS-FACTORIAL HepG2 Assay for human Nuclear Factor I (NFI) (AID 2282989). The conditions noted are these: HepG2 cis-regulatory reporter, NFI response element transcription; actives raise or lower the signal. In short, it runs like this: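 Transfected HepG2 liver cells, exposed 24 h, supplied total RNA for oligo(dT) reverse transcription and reporter-specific PCR. Labelled, HpaI-cut fragments were sized by capillary electrophoresis; DMSO set the baseline for bidirectional fitting.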

The target in experiment [4] is Myc proto-oncogene protein (Homo sapiens) (UniProt P01106). The experiment is described as follows: ATG_Myc_CIS: Attagene CIS-FACTORIAL HepG2 Assay for human Myelocytomatosis (Myc) Proto-Oncogene Transcription Factor (AID 2282990). The settings on record: HepG2, Attagene cis-reporter transcription factor activity; actives raise or lower the signal. In short, it runs like this:
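DMSO-normalised, bidirectionally fitted reporter mRNA signal. HepG2 cells transfected with cis reporter constructs, treated 24 h; transcripts detected by RT-PCR, 6-FAM primer extension and CE.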

Experiment [5] in a line: ATG_NRF2_ARE_CIS: Attagene CIS-FACTORIAL HepG2 Assay for human Nuclear Factor Erythroid 2 Related Factor 2 (NFR2) response to Antioxidant Response Elements (ARE) (AID 2282992).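 On AC50: reporter mRNA level measured by RT-PCR and capillary electrophoresis fluorescence.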 The settings on record: HepG2 Attagene ARE/NRF2 reporter, transcription factor activity; actives raise or lower the signal. In outline:
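Multiplexed reporter mRNA profiling in HepG2 after a 24 h chemical exposure. Curves fitted in both directions relative to DMSO negative control.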

Experiment [6] is described as follows: ATG_Oct_MLP_CIS: Attagene CIS-FACTORIAL HepG2 Assay for human Octamer-Binding Transcription Factor (Oct) (AID 2282993). The conditions noted are these: HepG2 Attagene cis-factorial Oct reporter, mRNA; actives raise or lower the signal. In outline:
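Using HepG2 cells bearing transfected cis-reporter constructs, mRNA induction was read after 24 h by fluorescent RT-PCR and capillary electrophoresis, with DMSO defining baseline for gain- or loss-of-signal fits.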

The target of experiment [7] is Cellular tumor antigen p53 (Homo sapiens) (UniProt P04637). The experiment is described as follows: ATG_p53_CIS: Attagene CIS-FACTORIAL HepG2 Assay for human p53 Transcription Factor (AID 2282994). The conditions noted are these: HepG2 p53 cis-element reporter, Attagene mRNA; actives raise or lower the signal. In outline:
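Multiplexed reporter mRNA assay in human HepG2 liver cells; cis-regulated units report endogenous factor activity. Values come from bidirectional curve fitting against DMSO negative control after 24 h treatment.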

The nature of experiment [8]: BSK_3C_TissueFactor: BioMAP Diversity Plus: 3C Assay for Tissue Factor Biomarker Activity (AID 2282997). The conditions noted are these: BioMAP 3C HUVEC, tissue factor biomarker readout; actives raise or lower the signal. In outline:
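Primary human umbilical vein endothelial cells in the 3C system were exposed to test chemical for 24 h, then Tissue Factor measured by ELISA. Activity was fitted bidirectionally against DMSO as negative control and baseline.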

The nature of experiment [9]: BSK_3C_uPAR: BioMAP Diversity Plus: 3C Assay for Urokinase-type plasminogen activator receptor (uPAR) Biomarker Activity (AID 2282998). The settings on record: BioMAP 3C HUVEC, uPAR biomarker ELISA; actives raise or lower the signal. In outline:
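In this endothelial cell-based assay, human umbilical vein primary cells were treated with chemicals and harvested at 24 h. uPAR was quantified using ELISA, with gains or losses fitted relative to DMSO controls.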

A short description of experiment [10]: BSK_3C_VCAM1: BioMAP Diversity Plus: 3C Assay for Vascular cell adhesion molecule 1 (VCAM1) Biomarker Activity (AID 2282999). The conditions noted are these: BioMAP 3C HUVEC, VCAM1 ELISA, cytokine-stimulated; actives raise or lower the signal. In short, it runs like this:
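Human umbilical vein endothelial cells were dosed with compound for 24 h, after which cell-surface VCAM-1 was quantified by ELISA. Bidirectional curve fitting used DMSO as negative control and activity baseline.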
On the technique in general: ELISA stands for enzyme-linked immunosorbent assay.

The nature of experiment [11]: BSK_4H_Eotaxin3: BioMAP Diversity Plus: 4H Assay for Eotaxin 3 Biomarker Activity (AID 2283000).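 On outcome: CCL26 protein level quantified by ELISA in parallel with SRB cytotoxicity check.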 The settings on record: primary human endothelial cells (HUVEC); actives raise or lower the signal. In outline: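 HUVEC, 24 h post-dose, ELISA for Eotaxin-3/CCL26. Gain or loss of signal fitted bidirectionally vs DMSO baseline.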
The target of experiment [12] is human Peroxisome Proliferator-activated Receptor alpha (PPARa), PPARA (gene 5465) (UniProt Q07869). Nature of the experiment: ATG_PPARa_TRANS: Attagene TRANS-FACTORIAL HepG2 Assay for human Peroxisome Proliferator-activated Receptor alpha (PPARa) (AID 2283001; active means hit-call score of the fitted dose curve at least 0.9, where 1 is the maximum). In outline: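 HepG2 cells transiently transfected with multiplexed GAL4-UAS reporter units and chimeric NR-Gal4 constructs were dosed for 24 h. Reporter mRNA was measured by RT-PCR with fluorescent labelling and capillary electrophoresis; gain of signal fitted against DMSO.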

Experiment [13] concerns the target human Peroxisome Proliferator-activated Receptor delta (PPARd), PPARD (gene 5467) (UniProt Q03181). The experiment is described as follows: ATG_PPARd_TRANS: Attagene TRANS-FACTORIAL HepG2 Assay for human Peroxisome Proliferator-activated Receptor delta (PPARd) (AID 2283002; active means hit-call score of the fitted dose curve at least 0.9, where 1 is the maximum). In outline:
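Measured quantity: GAL4-UAS reporter transcript induction in HepG2 after 24 h chemical dosing, with NR-Gal4 chimeras supplied by transient transfection. Detection by RT-PCR and capillary electrophoresis; upward fit against DMSO.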

Read-out in experiment [14]: Intercellular Adhesion Molecule 1 (ICAM1), ICAM1 (gene 3383)
Nature of the experiment: BSK_3C_ICAM1: BioMAP Diversity Plus: 3C Assay for Intercellular Adhesion Molecule 1 (ICAM1) Biomarker Activity (AID 2283003). The settings on record: primary human endothelial cells (HUVEC); actives raise or lower the signal. In short, it runs like this: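 Human vascular endothelial primary cells, 3C conditions, 24 h treatment. ICAM-1 by ELISA.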

Experiment [15] in a line: BSK_3C_Proliferation: Cell Proliferation Assessment in the BioMAP Diversity Plus: 3C Assay (AID 2283006).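 On AC50: potency may reflect either rise or fall in cell number versus DMSO.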 The conditions noted are these: primary human endothelial cells (HUVEC). In short, it runs like this:
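Proliferation of human vascular endothelial primary cells after 48 h dosing, quantified as SRB-stained protein at 560 nm relative to DMSO.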

The nature of experiment [16]: ATG_NF_kB_CIS: Attagene CIS-FACTORIAL HepG2 Assay for human Nuclear Factor Kappa B (NF-kB) (AID 2282991). The settings on record: HepG2 Attagene cis-factorial NF-kB reporter mRNA; actives raise or lower the signal. In short, it runs like this: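 HepG2, transient multi-reporter transfection, cis promoter elements (endogenous TFs). 24 h exposure. Total RNA → RT → PCR → 6-FAM label → HpaI → CE. Gain/loss vs DMSO.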

Experiment [17] concerns the target Peroxisome proliferator-activated receptor gamma (Homo sapiens) (UniProt P37231). Nature of the experiment: ATG_PPARg_TRANS: Attagene TRANS-FACTORIAL HepG2 Assay for human Peroxisome Proliferator-activated Receptor-gamma (PPARg) (AID 2283007; active means hit-call score of the fitted dose curve at least 0.9, where 1 is the maximum). In short, it runs like this: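 Multiplexed reporter transcription units in HepG2, 24 h dosing, reporter transcripts quantified by fluorescent RT-PCR and capillary electrophoresis. Increase over DMSO scored.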

Experiment [18] deals with Nuclear receptor subfamily 1 group I member 2 (Homo sapiens) (UniProt O75469). The experiment is described as follows: ATG_PXR_TRANS: Attagene TRANS-FACTORIAL HepG2 Assay for human Pregnane X Receptor (PXR) (AID 2283008; active means hit-call score of the fitted dose curve at least 0.9, where 1 is the maximum). In outline:
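Measures mRNA induction of a GAL4-UAS-driven reporter in human HepG2 cells transiently expressing PXR fused to Gal4, following 24 h treatment. DMSO served as negative control and baseline.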

Experiment [19] has as its target human Retinoic Acid Receptor gamma (RARg), RARG (gene 5916) (UniProt P13631). The experiment is described as follows: ATG_RARg_TRANS: Attagene TRANS-FACTORIAL HepG2 Assay for human Retinoic Acid Receptor gamma (RARg) (AID 2283009; active means hit-call score of the fitted dose curve at least 0.9, where 1 is the maximum). In outline:
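HepG2, RARg-GAL4 TRANS system, 24 h exposure; reporter mRNA by RT-PCR + CE fluorescence; increase over DMSO.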

The target of experiment [20] is Retinoic acid receptor alpha (Homo sapiens) (UniProt P10276). The experiment is described as follows: ATG_RARa_TRANS: Attagene TRANS-FACTORIAL HepG2 Assay for human Retinoic Acid Receptor alpha (RARa) (AID 2283005; active means hit-call score of the fitted dose curve at least 0.9, where 1 is the maximum). In short, it runs like this:
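HepG2 cells transiently transfected with multiple reporter units expressing chimeric RARα-GAL4 fusion, with GAL4-UAS-driven reporters. After 24 h compound exposure, reporter mRNA induction quantified by RT-PCR and capillary electrophoresis with fluorescent labeling; gain-of-signal fitted relative to DMSO control.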

Peroxisome proliferator-activated receptor gamma (Homo sapiens), sequence (P37231 whole entry, looked up): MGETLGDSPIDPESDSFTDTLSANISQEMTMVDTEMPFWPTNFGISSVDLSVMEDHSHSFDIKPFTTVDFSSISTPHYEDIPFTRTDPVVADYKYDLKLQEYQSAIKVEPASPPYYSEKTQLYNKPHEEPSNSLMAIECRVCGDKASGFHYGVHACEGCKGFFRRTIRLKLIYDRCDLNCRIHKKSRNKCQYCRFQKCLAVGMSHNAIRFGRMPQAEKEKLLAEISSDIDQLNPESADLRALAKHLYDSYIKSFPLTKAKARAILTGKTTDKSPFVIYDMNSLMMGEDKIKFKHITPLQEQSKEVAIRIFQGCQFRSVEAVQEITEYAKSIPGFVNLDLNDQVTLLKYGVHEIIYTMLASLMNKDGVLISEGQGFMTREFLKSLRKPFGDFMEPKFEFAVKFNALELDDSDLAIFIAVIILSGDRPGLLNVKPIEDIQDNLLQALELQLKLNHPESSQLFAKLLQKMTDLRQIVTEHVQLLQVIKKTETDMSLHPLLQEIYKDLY
Transcriptional activator Myb (Homo sapiens), sequence (P10242 whole entry, looked up): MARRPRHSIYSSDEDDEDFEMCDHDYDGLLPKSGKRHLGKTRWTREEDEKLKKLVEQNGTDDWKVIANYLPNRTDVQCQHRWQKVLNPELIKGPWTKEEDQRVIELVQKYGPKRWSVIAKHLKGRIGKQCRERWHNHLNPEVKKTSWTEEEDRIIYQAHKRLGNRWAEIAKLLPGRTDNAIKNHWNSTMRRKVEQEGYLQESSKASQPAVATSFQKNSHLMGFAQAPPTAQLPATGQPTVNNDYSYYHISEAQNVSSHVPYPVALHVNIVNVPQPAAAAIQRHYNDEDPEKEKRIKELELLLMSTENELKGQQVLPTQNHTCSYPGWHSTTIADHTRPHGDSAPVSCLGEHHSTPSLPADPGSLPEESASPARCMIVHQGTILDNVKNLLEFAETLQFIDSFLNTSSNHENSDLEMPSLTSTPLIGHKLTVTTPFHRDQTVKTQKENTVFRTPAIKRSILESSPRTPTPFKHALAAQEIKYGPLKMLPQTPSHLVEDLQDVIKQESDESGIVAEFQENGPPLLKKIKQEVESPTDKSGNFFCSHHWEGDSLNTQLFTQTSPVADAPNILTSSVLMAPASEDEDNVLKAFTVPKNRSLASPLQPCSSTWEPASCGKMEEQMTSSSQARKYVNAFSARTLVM
Nuclear respiratory factor 1 (Homo sapiens), sequence (Q16656 whole entry, looked up): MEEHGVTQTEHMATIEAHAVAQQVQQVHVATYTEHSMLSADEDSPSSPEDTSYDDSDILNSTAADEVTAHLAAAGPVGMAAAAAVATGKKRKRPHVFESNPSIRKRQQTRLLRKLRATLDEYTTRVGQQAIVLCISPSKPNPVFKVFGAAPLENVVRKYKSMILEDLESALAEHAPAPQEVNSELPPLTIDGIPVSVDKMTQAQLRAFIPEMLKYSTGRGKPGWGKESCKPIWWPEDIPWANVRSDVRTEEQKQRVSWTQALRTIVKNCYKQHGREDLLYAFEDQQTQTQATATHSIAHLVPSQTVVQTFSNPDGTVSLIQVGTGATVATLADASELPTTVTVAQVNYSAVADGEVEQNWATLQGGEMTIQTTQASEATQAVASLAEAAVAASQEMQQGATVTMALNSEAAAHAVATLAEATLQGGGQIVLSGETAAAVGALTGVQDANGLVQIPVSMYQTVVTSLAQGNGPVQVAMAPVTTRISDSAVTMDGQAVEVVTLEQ
Cellular tumor antigen p53 (Homo sapiens), sequence (P04637 whole entry, looked up): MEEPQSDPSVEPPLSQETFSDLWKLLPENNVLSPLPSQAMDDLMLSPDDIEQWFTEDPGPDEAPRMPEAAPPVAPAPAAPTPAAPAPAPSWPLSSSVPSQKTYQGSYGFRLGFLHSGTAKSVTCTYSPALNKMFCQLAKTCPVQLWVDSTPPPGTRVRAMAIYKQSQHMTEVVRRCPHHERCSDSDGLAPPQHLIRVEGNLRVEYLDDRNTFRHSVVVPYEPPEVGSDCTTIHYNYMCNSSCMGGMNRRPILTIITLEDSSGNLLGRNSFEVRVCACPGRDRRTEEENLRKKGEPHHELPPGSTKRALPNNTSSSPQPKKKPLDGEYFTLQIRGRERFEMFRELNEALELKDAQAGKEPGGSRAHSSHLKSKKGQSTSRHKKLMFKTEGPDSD
human Peroxisome Proliferator-activated Receptor delta (PPARd), PPARD (gene 5467), sequence (Q03181 whole entry, looked up, the tested form may be a part): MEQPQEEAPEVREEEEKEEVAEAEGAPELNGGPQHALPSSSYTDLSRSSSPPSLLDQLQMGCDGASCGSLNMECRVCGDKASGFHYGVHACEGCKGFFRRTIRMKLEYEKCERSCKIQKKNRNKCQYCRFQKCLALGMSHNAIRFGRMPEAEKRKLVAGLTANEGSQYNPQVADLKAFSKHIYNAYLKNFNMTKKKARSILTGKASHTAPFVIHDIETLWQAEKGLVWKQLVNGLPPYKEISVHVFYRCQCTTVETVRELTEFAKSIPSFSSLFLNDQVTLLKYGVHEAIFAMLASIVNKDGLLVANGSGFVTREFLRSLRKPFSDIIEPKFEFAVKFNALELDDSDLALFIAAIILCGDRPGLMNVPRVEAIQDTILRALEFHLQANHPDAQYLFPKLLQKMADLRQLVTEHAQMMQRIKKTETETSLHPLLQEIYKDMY
human Retinoic Acid Receptor gamma (RARg), RARG (gene 5916), sequence (P13631 whole entry, looked up, the tested form may be a part): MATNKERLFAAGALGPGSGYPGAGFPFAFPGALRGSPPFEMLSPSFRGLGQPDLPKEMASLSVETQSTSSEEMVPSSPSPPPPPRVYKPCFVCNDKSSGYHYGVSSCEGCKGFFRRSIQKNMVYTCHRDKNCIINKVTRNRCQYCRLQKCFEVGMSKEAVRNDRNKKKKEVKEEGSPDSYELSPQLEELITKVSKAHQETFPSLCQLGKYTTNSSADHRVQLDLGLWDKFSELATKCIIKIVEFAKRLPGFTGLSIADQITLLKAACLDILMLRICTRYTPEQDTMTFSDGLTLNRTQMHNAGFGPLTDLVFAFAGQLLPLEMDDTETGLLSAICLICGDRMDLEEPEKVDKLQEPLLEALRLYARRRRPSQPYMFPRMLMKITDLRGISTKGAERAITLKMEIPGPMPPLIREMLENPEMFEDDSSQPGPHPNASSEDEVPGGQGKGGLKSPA
Myc proto-oncogene protein (Homo sapiens), sequence (P01106 whole entry, looked up): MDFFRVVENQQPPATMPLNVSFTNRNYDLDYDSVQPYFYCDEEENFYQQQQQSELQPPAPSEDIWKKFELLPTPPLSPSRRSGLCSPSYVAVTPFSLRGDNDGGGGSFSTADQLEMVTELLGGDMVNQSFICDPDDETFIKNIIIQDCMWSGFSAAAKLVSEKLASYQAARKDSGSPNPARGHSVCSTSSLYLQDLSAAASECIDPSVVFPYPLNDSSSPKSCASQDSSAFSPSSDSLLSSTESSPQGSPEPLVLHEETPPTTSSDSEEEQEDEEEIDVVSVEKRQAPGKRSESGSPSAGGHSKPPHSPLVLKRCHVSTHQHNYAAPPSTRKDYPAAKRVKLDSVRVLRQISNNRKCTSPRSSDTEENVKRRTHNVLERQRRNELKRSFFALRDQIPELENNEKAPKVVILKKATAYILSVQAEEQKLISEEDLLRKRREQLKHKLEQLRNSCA
human Peroxisome Proliferator-activated Receptor alpha (PPARa), PPARA (gene 5465), sequence (Q07869 whole entry, looked up, the tested form may be a part): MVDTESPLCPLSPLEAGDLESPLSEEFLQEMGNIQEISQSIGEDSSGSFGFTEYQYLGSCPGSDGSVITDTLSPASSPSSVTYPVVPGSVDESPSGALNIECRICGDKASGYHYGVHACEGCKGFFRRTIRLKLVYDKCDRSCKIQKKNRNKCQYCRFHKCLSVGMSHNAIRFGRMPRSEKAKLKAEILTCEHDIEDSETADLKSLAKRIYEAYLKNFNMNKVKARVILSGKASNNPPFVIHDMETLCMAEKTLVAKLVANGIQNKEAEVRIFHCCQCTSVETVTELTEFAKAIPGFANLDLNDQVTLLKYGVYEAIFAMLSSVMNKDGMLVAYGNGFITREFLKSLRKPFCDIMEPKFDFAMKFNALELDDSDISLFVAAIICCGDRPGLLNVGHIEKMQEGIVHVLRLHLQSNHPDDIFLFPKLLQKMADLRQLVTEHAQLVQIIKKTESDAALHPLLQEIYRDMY
Nuclear receptor subfamily 1 group I member 2 (Homo sapiens), sequence (O75469 whole entry, looked up, the tested form may be a part): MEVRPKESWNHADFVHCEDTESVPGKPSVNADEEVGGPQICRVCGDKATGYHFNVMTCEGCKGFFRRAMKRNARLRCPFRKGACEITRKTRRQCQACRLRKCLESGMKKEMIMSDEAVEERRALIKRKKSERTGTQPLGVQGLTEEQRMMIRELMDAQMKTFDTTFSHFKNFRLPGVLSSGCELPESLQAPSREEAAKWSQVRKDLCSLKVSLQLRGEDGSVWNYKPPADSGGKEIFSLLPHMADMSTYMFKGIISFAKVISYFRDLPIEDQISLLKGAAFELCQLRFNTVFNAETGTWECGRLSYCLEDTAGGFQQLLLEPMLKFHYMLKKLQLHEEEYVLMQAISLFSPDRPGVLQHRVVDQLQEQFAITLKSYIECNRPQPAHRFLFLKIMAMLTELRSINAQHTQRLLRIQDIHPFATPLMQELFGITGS
Retinoic acid receptor alpha (Homo sapiens), sequence (P10276 whole entry, looked up, the tested form may be a part): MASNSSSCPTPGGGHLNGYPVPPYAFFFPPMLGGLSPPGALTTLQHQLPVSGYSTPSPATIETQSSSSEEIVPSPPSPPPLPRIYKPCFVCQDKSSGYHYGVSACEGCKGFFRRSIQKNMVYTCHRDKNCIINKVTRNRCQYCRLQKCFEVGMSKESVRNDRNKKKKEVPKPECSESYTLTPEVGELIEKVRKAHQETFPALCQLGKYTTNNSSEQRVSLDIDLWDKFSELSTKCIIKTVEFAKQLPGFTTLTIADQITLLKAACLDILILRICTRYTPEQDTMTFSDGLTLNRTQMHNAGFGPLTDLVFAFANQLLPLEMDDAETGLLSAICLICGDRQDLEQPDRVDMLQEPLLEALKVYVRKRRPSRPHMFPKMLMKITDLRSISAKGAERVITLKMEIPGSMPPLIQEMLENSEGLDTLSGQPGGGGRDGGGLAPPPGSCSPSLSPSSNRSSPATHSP

Take `ClC(Cl)(Cl)c1ccccc1`: the outcome in experiment [1], in experiment [2], in experiment [3], in [4], in experiment [5] and in [6] was inactive. Moreover, the molecule was called inactive in [7], in experiment [8], in [9], in [10], in experiment [11] and in [12]. In addition, the result in experiment [13], in [14] and in experiment [15] was inactive.

One may read the AC50 as the midpoint of the concentration-response curve, whichever way the signal moves. As for `CCOP(=S)(OCC)SCS(=O)(=O)CC`, the molecule was called inactive in experiment [1], in [2], in [3], in [4], in [16] and in [5]. The molecule was called inactive in experiment [6], in [8], in [9], in experiment [10], in experiment [11] and in [12]. Besides, the call in experiment [13], in [14], in experiment [15], in experiment [17] and in [19] was inactive. In addition, the AC50 in [18] was 5.73 µM (active).

On to `c1ccc(OP(Oc2ccccc2)Oc2ccccc2)cc1`, for which the call in experiment [1], in experiment [2], in experiment [3], in [4], in experiment [16] and in experiment [5] was inactive. The molecule was called inactive in experiment [6], in experiment [8], in experiment [9], in experiment [10], in [11] and in experiment [12]. Further, the result in experiment [14], in [15], in [17] and in experiment [18] was inactive.

With `O=S(=O)(F)C(F)(F)C(F)(F)C(F)(F)C(F)(F)C(F)(F)C(F)(F)C(F)(F)C(F)(F)F`, the molecule was called inactive in [1], in experiment [2], in experiment [3], in experiment [16], in [5] and in experiment [6]. Moreover, the outcome in [7], in experiment [8], in experiment [9], in [10], in [11] and in experiment [12] was inactive. For the same molecule, the molecule was called inactive in experiment [13], in [14], in experiment [20], in experiment [15], in experiment [17] and in [18]. Further, the call in experiment [19] was inactive. Moreover, the AC50 in [5] is 63.6 µM (active).

With `CCCCN(CCCC)SN(C)C(=O)Oc1cccc2c1OC(C)(C)C2`, the molecule was called inactive in experiment [1], in experiment [2], in experiment [3], in [4], in experiment [16] and in experiment [6]. Besides, in experiment [13], the molecule was classed as inactive. Besides, the half-maximal activity concentration (AC50) is 31.6 µM (active) in [5]; 20 µM (active) in [8]; 32.3 µM (active) in experiment [9]; 28.4 µM (active) in experiment [10]; 29.3 µM (active) in [11]; 29.8 µM (active) in experiment [14]. Moreover, the AC50 in experiment [15] was 19.8 µM (active); in experiment [17], 12.3 µM (active); in experiment [18], 16 µM (active).

Take `Nc1ccc(Cl)cc1`: the molecule was called inactive in experiment [1], in experiment [2], in experiment [3], in experiment [4], in experiment [5] and in [6]. Moreover, the outcome in experiment [8], in experiment [9], in [10], in experiment [11], in experiment [14] and in experiment [17] was inactive. In experiment [18], the molecule was classed as inactive. In addition, the AC50 in [15] was 13.2 µM (active).

`N#C/C=C/c1ccccc1`: the outcome in [1], in experiment [2], in experiment [3], in [4], in experiment [16] and in [5] was inactive. Also, the molecule was called inactive in experiment [6], in experiment [12], in [13], in experiment [18] and in experiment [19]. For the same molecule, the AC50 in experiment [17] is 10.1 µM (active).

As for `CC(Cl)(Cl)C(=O)O`, the molecule was called inactive in experiment [1], in experiment [2], in experiment [3], in [4], in [5] and in [6]. The result in [8], in experiment [9], in experiment [10], in experiment [11], in [14] and in experiment [15] was inactive. In addition, the molecule was classed as inactive in experiment [17] and in experiment [18].

Values taken from PubChem BioAssay (EPA / NIEHS).
